Data on 8 compounds can be found in PubChem BioAssay (NCI).

This experiment in a line: NCI Yeast Anticancer Drug Screen. Data for the wt1 strain (AID 149).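 Note: 0% = growth of vehicle-treated wt1 cultures.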 The following applies: S. cerevisiae wt1 strain (SPY 50644) growth inhibition, stronger effect = higher value. As to the method: Growth inhibition of yeast strains with defined genetic alterations is measured as a screen for potential anti-cancer activity. Selected strains with alterations in DNA damage repair or cell cycle control were exposed to compounds and growth inhibition was measured relative to vehicle treated controls. The strain used in this assay is wt1

Compounds without any hit were thinned out: in the full panel of roughly 79,000, 15% have a hit. Values without a mark were called inactive. Calls of active or inactive are those of the source. Cut-off read from the data, not from the text of the source: active = growth inhibition above about 70%; inactive = the rest.

As to `Cc1nc(-c2ccccc2)c(-c2ccccc2)s1`, the growth inhibition was -12% (at 1.2 µM); 9% (at 3.7 µM); 9% (at 11.0 µM); 59% (at 33.0 µM); 98% (active) (at 100.0 µM).

`CCC#CCCCOC(=O)c1cc([N+](=O)[O-])cc([N+](=O)[O-])c1`: the growth inhibition is, setting by setting: (at 1.2 µM) -6%; (at 3.7 µM) -8%; (at 11.0 µM) -10%; (at 33.0 µM) 66%; (at 100.0 µM) 99% (active).

Turning to `Cc1c(C(=O)C(=O)c2ccccc2)c(C)c(C(=O)C(=O)c2ccccc2)c(C)c1C(=O)C(=O)c1ccccc1`, the growth inhibition reads like this: (at 1.2 µM) 0%; (at 3.7 µM) 1%; (at 11.0 µM) -1%; (at 33.0 µM) -4%; (at 100.0 µM) -5%.

Consider `COC(=O)c1ccc(CCC2=CC(=O)C(Br)=CC2=O)cc1`, for which the growth inhibition is, setting by setting: (at 1.2 µM) 4%; (at 3.7 µM) 3%; (at 11.0 µM) 4%; (at 33.0 µM) 12%; (at 100.0 µM) 28%.

For the compound `[O-][n+]1c2ccc(O)cc2nc2ccc(Br)cc21`, the growth inhibition (at 1.2 µM) is 1%; the growth inhibition (at 3.7 µM) was 14%; the growth inhibition (at 11.0 µM) was 22%; the growth inhibition (at 33.0 µM) was 45%; the growth inhibition (at 100.0 µM) is 67%.

Regarding `CCOC(=O)c1cnc2c(C(F)(F)F)cccc2c1N=[N+]=[N-]`, the growth inhibition was 10% (at 1.2 µM); 1% (at 3.7 µM); 1% (at 11.0 µM); 37% (at 33.0 µM); 87% (active) (at 100.0 µM).

Regarding `CN(C)CCn1c2c3ccccc3ccc2c2oc(=O)c3ccccc3c21`, the growth inhibition is 13% (at 1.2 µM); 8% (at 3.7 µM); 35% (at 11.0 µM); 92% (active) (at 33.0 µM); 92% (active) (at 100.0 µM).

`O=[N+]([O-])c1ccc(=S)[nH]c1`: the growth inhibition (at 1.2 µM) is -1%; the growth inhibition (at 3.7 µM) was -2%; the growth inhibition (at 11.0 µM) is -6%; the growth inhibition (at 33.0 µM) is 13%; the growth inhibition (at 100.0 µM) is 78% (active).
